High-throughput results (PubChem)
CDC25B-CDK2 inh: human CDC25B-CDK2/CyclinA binding inhibition | P30305+P24941 | HTRF CDC25B-CDK2/CyclinA binding, anti-His/anti-Flag; hits give high values | z-score (no concentration beside the values) | actives 0.72% (n = 94,000) | AID 1259370; in the data active means z-score above about 3.2
TAR Tat displ: HIV-1 TAR-Tat binding disruption; AID 1259389; z-score (test concentration not listed); actives 0.6% (n = 100,000); HIV-1 TAR RNA, Tat peptide displacement FRET; hits give high values; active means z-score of 3 or more in at least 2 runs
Active calls of the source: *; x = no result shown. Compounds with a hit are over-represented: about 0.93% of the library has one in this group of screens.

SMILES	CDC25B-CDK2 inh	TAR Tat displ
CCOc1ccccc1Nc1cc(C)ncn1	1.05	0.91
CCN(CC)CCNC(=O)c1ccc2c(=O)[nH]c3c(C(=O)NC(C)C)sc(=S)n3c2c1	x	6.41*
COCCn1c(C)cc(C(=O)C(=O)Nc2nnc(-c3ccco3)s2)c1C	-1.56	30.8*
N#CC1=C2SCN(CCc3ccccc3)CN2C(=O)CC1c1cccs1 (stereo unspecified)	3.74*	-0.38
O=C(Nc1ccc(O)c(-c2nc3ccccc3o2)c1)c1ccc(-c2ccc(Cl)cc2)o1	-5.67	x
Nc1ccc2nc(CCC(=O)O)[nH]c2c1	18.6*	1.14
CCCC1c2ccc(C)n2CCN1C(=O)Nc1ccc(OC)cc1OC (stereo unspecified)	-1.34	-11.7
COc1ccc(C(=O)Cn2c3ccccc3n3nc(-c4ccco4)nc23)cc1OC	-1.21	0.31
CCCSc1nc2c(c(=O)[nH]1)C(c1ccc(O)c(O)c1)CC(=O)N2 (stereo unspecified)	7.82*	8.46*
CN1C2C=C(N(CCc3ccccc3)C(=O)c3ccccc3)CC1CC2 (stereo unspecified)	0.29	1.14
CC(=O)Nc1ccc(S(=O)(=O)[C@H]2CS(=O)(=O)C[C@@H]2NC2CCCC2)cc1	-2.02	0.43
COc1cc(Cl)ccc1Oc1ncnc2sc(C)c(C)c12	x	1.39
O=C(CN1Cc2ccccc2C1=O)Nc1ccc(Br)cc1	x	-0.13
CCn1c(SCC(=O)Nc2nnc(C)s2)nnc1-c1cc2ccccc2o1	x	5.11*
Cc1ccc(C2CC(=O)N3CN(C4CCCC4)CSC3=C2C#N)cc1 (stereo unspecified)	0.66	0.26
Cc1ccc(Cn2ccc(NC(=O)C3=CC(c4ccc(C)cc4)=NS(=O)(=O)N3C)n2)cc1	-2.79	0.97
CCOc1cc(C2C(C#N)=C(N)Oc3n[nH]c(C)c32)ccc1OCc1ccccc1Cl (stereo unspecified)	-1.97	1.85
COCCN1CCn2c(nc3cc(Cl)ccc32)C1	0.96	0.82
CCC1=NN(c2ccccc2)C(=O)C1	10.1*	-0.73
O=C(Nc1sc2c(c1C(=O)NCc1ccco1)CCC2)c1csnn1	-0.63	9.26*
Cc1nnc(NC(=O)c2cc(-c3ccc(Cl)cc3)nc3ccccc23)s1	-4.77	x
CN1C(C(=O)Nc2sc3c(c2C(N)=O)CCCC3)=CC(c2ccco2)=NS1(=O)=O	-1.43	0.79
Cc1ccc(-c2n[nH]c(=S)o2)cc1	-0.24	-1.16
COc1ccc(S(=O)(=O)Nc2ccc3c(c2)N(S(=O)(=O)c2ccc(F)cc2)CCC3)cc1	x	1.42
O=C(Nc1nc2ccccc2s1)Nc1cc(F)ccc1F	-3.11	1.05
SMILES	CDC25B-CDK2 inh	TAR Tat displ
CCCCOC(=O)c1c(N)n(-c2ccccc2OC)c2nc3ccccc3nc12	1.62	x
Cc1ccsc1CCNS(=O)(=O)c1ccc(CN2C(=O)c3cccnc3C2=O)s1	x	-0.16
CN1C(=O)C2ON(c3ccc(Cl)cc3)C(c3cccs3)C2C1=O (stereo unspecified)	0.82	2.31
COc1ccc(-c2noc(C(C)Oc3ccccc3)n2)cc1OC (stereo unspecified)	-1.96	-1.17
O=C(O)c1ccc2nc(-c3cccc(-c4nc5ccc(C(=O)O)cc5[nH]4)c3)[nH]c2c1	7.31*	x
CN1C(C(=O)Nc2sc3c(c2C#N)CCC3)=CC(c2ccco2)=NS1(=O)=O	-0.91	6.12*
c1coc(-c2nc3ccccc3nc2-c2ccco2)c1	-0.23	x
Nc1cc(-c2ccccc2)nn1S(=O)(=O)c1ccc(F)c(Cl)c1	-0.25	-0.05
CC(=O)N1CCc2cc(S(=O)(=O)NC(CC(C)C)C(=O)NC3CCCC3)ccc21 (stereo unspecified)	-0.25	0.88
O=C(O)c1ccc2c(c1)C1C=CCC1C(c1cccc(F)c1)N2 (stereo unspecified)	0.43	9.31*
CCC(=O)N1CCc2cc(Br)cc(S(=O)(=O)N3CCCC3c3cc(C)no3)c21 (stereo unspecified)	x	0.92
CCOC(=O)/C(N=Nc1cccc(Cl)c1)=C(/O)CSc1ccc(Cl)cc1	-1.81	x
COc1ccc(CC(=O)NN)cc1OC	-1.64	x
COc1ccc(C2CC(=O)N3CN(Cc4cccnc4)CSC3=C2C#N)cc1 (stereo unspecified)	-0.28	1.25
COc1ccc(N2CSC3=C(C#N)C(c4ccc(SC)cc4)CC(=O)N3C2)cc1 (stereo unspecified)	2.79	-0.8
Cc1c(C(=O)Nc2ccc(-n3cnnn3)cc2)oc2ccc(Cl)cc12	-0.77	1.22
CC1CCCN(c2nnc(Cc3ccncc3)c3ccccc23)C1 (stereo unspecified)	-2.05	-0.47
O=C1CSc2ccc(S(=O)(=O)NCc3ccco3)cc2N1	x	1.7
Clc1cc2c(c3ncccc13)OCN(CCc1ccccc1)C2	-3.53	x
CC(C)N(C(=S)Nc1ccc2nc3c4ccccc4c4ccccc4c3nc2c1)C(C)C	10.1*	x
Cc1cc(O)c2c(c1O)C(=O)c1c(O)cc(C)c(O)c1C2=O	x	0.53
O=C(Nc1cccc([N+](=O)[O-])c1)c1ccc2c(c1)C(=O)N(c1cccc3ccccc13)C2=O	0.77	x
COC(=O)C1CCN(c2ncc3c(=O)n(-c4ccccc4)c(=O)[nH]c3n2)CC1	0.46	1.57
CCOC(=O)C1CCN(c2ccc([N+](=O)[O-])s2)CC1	x	3.46*
O=C1c2cccnc2C(Nc2cc(F)ccc2F)N1Cc1ccc(F)cc1 (stereo unspecified)	x	1.36
SMILES	CDC25B-CDK2 inh	TAR Tat displ
COc1ccc(C2CC(=O)Nc3nc(N)[nH]c(=O)c32)cc1 (stereo unspecified)	1.19	0.84
CCC1CCCCN1S(=O)(=O)c1ccc2[nH]c(=O)ccc2c1 (stereo unspecified)	x	6.55*
Cc1nn(C(C)C(=O)N2CCC(N3CCCCC3)CC2)c(=O)c2nn(-c3ccccc3)c(C)c12 (stereo unspecified)	x	0.11
CN1CCc2cc(O)c(O)cc2C1Cc1ccc(O)c(O)c1 (stereo unspecified)	x	38.1*
S=C(Nc1ccc2nc3c4ccccc4c4ccccc4c3nc2c1)N1CCOCC1	-0.55	x
O=C(O)c1ccc2c(c1)[C@@H]1C=CC[C@@H]1[C@H](c1ccccc1Br)N2	-0.76	0.61
CCc1ccc(S(=O)(=O)Nc2cc(-c3c(O)ccc4ccccc34)c(O)c3ccccc23)cc1	0.58	x
Cc1c(NC(=O)NCCCN2CCOCC2)sc2nc3n(c(=O)c12)CCC(C)CC3 (stereo unspecified)	10.1*	0.6
CCOc1cc(C2CC(=O)N3CN(Cc4ccco4)CSC3=C2C#N)ccc1O (stereo unspecified)	2.11	1.73
O=C(O)c1cc2ccccc2nc1-c1ccco1	0.87	34.6*
COc1cc(C2CC(=O)N3CN(Cc4ccccc4)CSC3=C2C#N)ccc1O (stereo unspecified)	4.04*	-0.46
CC(=O)N1N=C(c2cc(C3CC3)nc3ccccc23)OC1c1ccccc1 (stereo unspecified)	x	1.57
CCN(CC)CCCNC(=O)c1nn(C)c2c1CS(=O)(=O)c1ccccc1-2	-1.52	6.92*
O=C(Nc1ccc(Cl)c(Cl)c1)Nn1cnnc1	18.3*	x
